The nature of this experiment: chemical genetic growth profiling, strain panel (AID 1159580).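 Note: tested at 20 µM; growth read once vehicle control cultures reached saturation at 30 °C; 1 = growth at the plate median or of vehicle wells; lower values mean less growth of the strain.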 The following applies: growth OD.
Where [1] appears, read: S. cerevisiae deletion strains, locus YAL013W, strain DEP1, stronger effect = lower value.
The mark [2] stands for this setting: S. cerevisiae deletion strains, locus YGR078C, strain PAC10, stronger effect = lower value.
Where [3] appears, read: S. cerevisiae deletion strains, locus YMR263W, strain SAP30, stronger effect = lower value.
Setting [4] is: S. cerevisiae deletion strains, locus YMR307W, strain GAS1, stronger effect = lower value.
The mark [5] stands for this setting: S. cerevisiae deletion strains, locus YNL153C, strain GIM3, stronger effect = lower value.
Where [6] appears, read: S. cerevisiae deletion strains, locus YNL322C, strain KRE1, stronger effect = lower value.

The whole screen tested about 5,500 compounds, of which about 2,000 (36%) were called active. Inconclusive results (about 18%) are left out. The list shows a part of the results. Unmarked numbers belong to inactive results. Cut-off read from the data, not from the text of the source: active = normalized growth mostly below about 0.91 (no sharp cut-off); inconclusive = no clear call, values can overlap the other calls; inactive = mostly above about 0.92.

As to `CCOC(=O)c1c(Nc2ccccc2)sc([N+](=O)[O-])c1N`, the normalized growth runs as follows: under setting [1], 0.941; (S. cerevisiae deletion strains, locus YBR229C, strain ROT2, stronger effect = lower value) 1.01; (S. cerevisiae deletion strains, locus YDL101C, strain DUN1, stronger effect = lower value) 1.02; (S. cerevisiae deletion strains, locus YDR150W, strain NUM1, stronger effect = lower value) 0.969; (S. cerevisiae deletion strains, locus YEL061C, strain CIN8, stronger effect = lower value) 0.985; under setting [2], 0.985. The normalized growth was 0.743 (S. cerevisiae deletion strains, locus YHR030C, strain SLT2, stronger effect = lower value); 0.98 (S. cerevisiae deletion strains, locus YHR087W, strain rtc3, stronger effect = lower value); 0.956 (S. cerevisiae deletion strains, locus YJR043C, strain POL32, stronger effect = lower value); 0.949 (S. cerevisiae deletion strains, locus YJR075W, strain HOC1, stronger effect = lower value); 0.977 (S. cerevisiae deletion strains, locus YKL190W, strain CNB1, stronger effect = lower value); 0.964 (S. cerevisiae deletion strains, locus YLR039C, strain RIC1, stronger effect = lower value). Moreover, the normalized growth runs as follows: (S. cerevisiae deletion strains, locus YLR058C, strain SHM2 (second series), stronger effect = lower value) 1; (S. cerevisiae deletion strains, locus YLR085C, strain ARP6, stronger effect = lower value) 0.762 (active); (S. cerevisiae deletion strains, locus YLR262C, strain YPT6, stronger effect = lower value) 0.965; (S. cerevisiae deletion strains, locus YML094W, strain GIM5, stronger effect = lower value) 0.961; (S. cerevisiae deletion strains, locus YMR219W, strain ESC1, stronger effect = lower value) 0.998; under setting [3], 0.931. For the same molecule, the normalized growth is 0.66 (active) under setting [4]; 0.986 under setting [5]; 0.917 (S. cerevisiae deletion strains, locus YNL298W, strain CLA4 (second series), stronger effect = lower value); 0.985 under setting [6]; 0.952 (S. cerevisiae deletion strains, locus YNR030W, strain Alg12, stronger effect = lower value); 0.846 (S. cerevisiae deletion strains, locus YPL055C, strain LGE1, stronger effect = lower value). In addition, the normalized growth is, setting by setting: (S. cerevisiae deletion strains, locus YPL241C, strain CIN2, stronger effect = lower value) 0.849 (active); (S. cerevisiae deletion strains, locus YPR135W, strain CTF4, stronger effect = lower value) 0.783; (S. cerevisiae strains, strain wild type, stronger effect = lower value) 0.977.

`C#CCN1C(C)=C(C(=O)OC)C(c2cccc([N+](=O)[O-])c2)C(C(=O)OCC)=C1C` (configuration not stated): the normalized growth was 1.01 under setting [1]; 0.971 (S. cerevisiae deletion strains, locus YAL040C, strain CLN3, stronger effect = lower value); 1 (S. cerevisiae deletion strains, locus YCL061C, strain MRC1 (second series), stronger effect = lower value); 1.01 (S. cerevisiae deletion strains, locus YDR363W, strain ESC2, stronger effect = lower value); 1.02 (S. cerevisiae deletion strains, locus YER002W, strain NOP16, stronger effect = lower value); 0.996 under setting [2]. In addition, the normalized growth was 1.02 under setting [3]; 0.998 under setting [4]; 1.03 (S. cerevisiae deletion strains, locus YNL128W, strain TEP1, stronger effect = lower value); 0.988 under setting [5]; 1.04 (S. cerevisiae deletion strains, locus YNL175C, strain NOP13, stronger effect = lower value); 1.03 (S. cerevisiae deletion strains, locus YNL197C, strain WHI3, stronger effect = lower value). The normalized growth reads like this: (S. cerevisiae deletion strains, locus YNL224C, strain SQS1, stronger effect = lower value) 1; under setting [6], 1; (S. cerevisiae deletion strains, locus YOR083W, strain WHI5 (second series), stronger effect = lower value) 1.04.

Source of the values: PubChem BioAssay AID1159580 (chemical genetic matrix, 2015).
